This note sets out measurements from the supplement of paper PMC7366291.

Counter-ions that a name gives are not always drawn. ± gives the standard deviation or the standard deviation of the averaged measurements.

What all share (settings): 25 µM; exposure: 24-48 hpf
Test [1] concerns Danio rerio Tg(wt1b:EGFP) embryo, pronephros. Nature of the test: glomerular separation, fold change vs DMSO control; higher = glomeruli further apart (abnormal). An outline of the steps:
(§1)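 Dechorionated Tg(wt1b:EGFP) zebrafish embryos were treated with 25 μM compound in 0.5% DMSO, in HEPES-buffered E3 with 0.003% PTU, from 24 to 48 hpf at 28.5°C. On maximum projections of dorsal pronephros images, 16 hand-placed reference points in Fiji gave distances and angles, and values more than 2 SD from the feature mean were left out. Results are fold changes over the mean of same-day DMSO-treated embryos.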

Test [2] shares this test system. Description: glomerular width (mean of left and right), fold change vs DMSO control; higher = wider glomerulus. An outline of the steps:
as §1

Test [3] has the same test system. Description: fraction of imaged embryos annotated as normal kidney; higher = less nephrotoxic; extreme values may be limits of the assay. An outline of the steps: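 Dechorionated Tg(wt1b:EGFP) zebrafish embryos were exposed in 12-well plates to 25 μM compound in 0.5% DMSO, 5 mM HEPES-buffered E3 with 0.003% PTU, from 24 to 48 hpf at 28.5°C. Tricaine-anaesthetised larvae were oriented dorsally in agarose-filled 96-well plates, and pronephroi were imaged by widefield fluorescence (470 nm, 10 z-slices). Each embryo was manually annotated from maximum projections. The read-out is the fraction of embryos per treatment assigned to the normal-kidney category.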

The test system is the same in test [4]. Nature of the test: pronephric angle neck segment to proximal convoluted tubule (mean of left and right), fold change vs DMSO control; higher = larger pronephric angle. An outline of the steps: as §1

Molecule `Nc1nc(=S)c2ncn([C@@H]3O[C@H](CO)[C@@H](O)[C@H]3O)c2[nH]1` [Thioguanosine] returned a glomerular separation in test [1] of 1.01 ± 0.38. Moreover, the glomerular width in test [2] worked out at 1.02 ± 0.012. Also, the “fraction of imaged embryos annotated as normal kidney” value (“fraction of imaged embryos annotated” below) in test [3] was 0.917. For the same molecule, the “pronephric angle neck segment” value in test [4] was 1.03 ± 0.036.
For the molecule `CCOC(=O)C1=C(C)NC(C)=C(C(=O)OC)C1c1cccc([N+](=O)[O-])c1` (stereo unspecified) [Nitrendipine], in test [1], the glomerular separation turned out to be 5.49 ± 1. In addition, in test [2], the glomerular width was 0.6357 ± 0.0031. Moreover, the “fraction of imaged embryos annotated” value in test [3] was 0. For the same molecule, the “pronephric angle neck segment” value in test [4] is 1.29 ± 0.044.
Molecule `C=C[C@H]1CN2CC[C@H]1C[C@@H]2[C@@H](O)c1ccnc2ccc(OC)cc12` [Quinidine hydrochloride monohydrate] yielded a glomerular separation in test [1] of 0.962 ± 0.19. The same molecule came in with a glomerular width in test [2] of 1.13 ± 0.084. For the same molecule, the “fraction of imaged embryos annotated” value in test [3] came out at 0.75. Besides, in test [4], the “pronephric angle neck segment” value was determined as 1.01 ± 0.016.
The like results for `CC(=O)NCCCS(=O)(=O)O` [Acamprosate calcium] were, in that order, 1.02 ± 0.41, 1.02 ± 0.022, 0.75 and 0.991 ± 0.053.
Turning to `CC(C)NCC(O)COc1ccc(CCOCC2CC2)cc1` (stereo unspecified) [Betaxolol hydrochloride], the glomerular separation in test [1] was 1.15 ± 0.6. Besides, the glomerular width in test [2] came to 1 ± 0.065. Also, the “fraction of imaged embryos annotated” value in test [3] stood at 1. In addition, in test [4], the “pronephric angle neck segment” value is 0.987 ± 0.025.
For the molecule `CCc1c2c(nc3ccc(OC(=O)N4CCC(N5CCCCC5)CC4)cc13)-c1cc3c(c(=O)n1C2)COC(=O)[C@]3(O)CC` [Irinotecan hydrochloride trihydrate], the glomerular separation in test [1] was 1.09 ± 0.45. In addition, in test [2], the glomerular width came out at 1.02 ± 0.022. Also, in test [3], the “fraction of imaged embryos annotated” value was found to be 0.667. Further, the “pronephric angle neck segment” value in test [4] was found to be 1.02 ± 0.028.
Consider `Cc1[nH]c(=O)c(C#N)cc1-c1ccncc1` [Milrinone], for which the glomerular separation in test [1] is 1.13 ± 0.36. Further, in test [2], the glomerular width came out at 1.01 ± 0.047. Moreover, in test [3], the “fraction of imaged embryos annotated” value is 0.917. In addition, the “pronephric angle neck segment” value in test [4] worked out at 0.9759 ± 0.0011.
The like results for `CC(=O)Nc1nnc(S(N)(=O)=O)s1` [Acetazolamide] were, in that order, 0.751 ± 0.2, 0.973 ± 0.029, 0.917 and 0.9766 ± 0.0062.
In test [1], `CC(=O)OCC(=O)NCCCOc1cccc(CN2CCCCC2)c1` [Roxatidine Acetate hydrochloride] displayed a glomerular separation of 1.07 ± 0.37. For the same molecule, the glomerular width in test [2] came to 1 ± 0.03. Moreover, the “fraction of imaged embryos annotated” value in test [3] turned out to be 0.667. Besides, the “pronephric angle neck segment” value in test [4] came to 1.01 ± 0.06.
Regarding `CCCCCCCCNC(C)C(O)c1ccc(SC(C)C)cc1` (stereo unspecified) [Suloctidil], the glomerular separation in test [1] came to 4.23 ± 2.2. For the same molecule, the glomerular width in test [2] was 0.877 ± 0.029. Also, the “fraction of imaged embryos annotated” value in test [3] turned out to be 0. The “pronephric angle neck segment” value in test [4] was 1.48 ± 0.033.
Consider `COc1ccc2c3c1O[C@H]1C[C@@H](O)C=C[C@@]31CCN(C)C2` [Galanthamine hydrobromide], for which the glomerular separation in test [1] stood at 1.08 ± 0.38. The same molecule came in with a glomerular width in test [2] of 1.04 ± 0.0055. Also, in test [3], the “fraction of imaged embryos annotated” value stood at 0.917. The “pronephric angle neck segment” value in test [4] turned out to be 0.964 ± 0.029.
Turning to `CCOC(=O)[C@@](C)(N)Cc1ccc(O)c(O)c1` [Methyldopate hydrochloride], the glomerular separation in test [1] is 1.28 ± 0.62. The molecule also came in with a glomerular width in test [2] of 0.9116 ± 0.0027. The “fraction of imaged embryos annotated” value in test [3] came to 0.667. In addition, in test [4], the “pronephric angle neck segment” value turned out to be 1.014 ± 0.0011.
Consider `CCc1ccc(CCOc2ccc(CC3SC(=O)NC3=O)cc2)nc1` (stereo unspecified) [Pioglitazone], for which the glomerular separation in test [1] came out at 1.48 ± 0.83. Besides, in test [2], the glomerular width stood at 1.03 ± 0.0063. Also, the “fraction of imaged embryos annotated” value in test [3] stood at 0.75. The “pronephric angle neck segment” value in test [4] came out at 1.03 ± 0.018.
In test [1], `CCCc1cc(=O)[nH]c(=S)[nH]1` [Propylthiouracil] came in with a glomerular separation of 0.81 ± 0.17. For the same molecule, in test [2], the glomerular width was 1.058 ± 0.0069. The “fraction of imaged embryos annotated” value in test [3] turned out to be 1. For the same molecule, the “pronephric angle neck segment” value in test [4] stood at 1.02 ± 0.044.
The like results for `CCCCc1ccc2[nH]c(NC(=O)OC)nc2c1` [Parbendazole] were, in that order, 2.51 ± 0.79, 0.5042 ± 0.0026, 0 and 1.81 ± 0.054.
`CC(=O)N[C@@H](CC(C)C)C(=O)O` [N-Acetyl-L-leucine]: the glomerular separation in test [1] was 1.02 ± 0.21. This molecule also returned a glomerular width in test [2] of 1.075 ± 0.0078. For the same molecule, the “fraction of imaged embryos annotated” value in test [3] is 0.917. Moreover, the “pronephric angle neck segment” value in test [4] was determined as 0.993 ± 0.013.
For the molecule `N=C(N)NC(=N)NCCc1ccccc1` [Phenformin hydrochloride], the glomerular separation in test [1] was determined as 0.95 ± 0.25. In addition, the glomerular width in test [2] amounted to 0.978 ± 0.021. The “fraction of imaged embryos annotated” value in test [3] came to 0.917. Besides, the “pronephric angle neck segment” value in test [4] is 0.956 ± 0.029.
In test [1], `O=C(CCCN1CC=C(n2c(=O)[nH]c3ccccc32)CC1)c1ccc(F)cc1` [Droperidol] gave a glomerular separation of 1.38 ± 0.42. In test [2], this molecule gave a glomerular width of 0.84901 ± 0.00078. Also, the “fraction of imaged embryos annotated” value in test [3] turned out to be 0.667. In test [4], the “pronephric angle neck segment” value came to 1.04 ± 0.046.
On the same counts, the results for `CNS(=O)(=O)Cc1ccc2[nH]cc(CCN(C)C)c2c1` [Sumatriptan succinate] are 0.982 ± 0.29, 1.03 ± 0.053, 1 and 1 ± 0.04.
`CC(N)CCCC(C)(C)O` (stereo unspecified) [Heptaminol hydrochloride] returned a glomerular separation in test [1] of 1.19 ± 0.48. Further, the glomerular width in test [2] is 1 ± 0.044. Further, the “fraction of imaged embryos annotated” value in test [3] was determined as 0.75. For the same molecule, in test [4], the “pronephric angle neck segment” value is 0.971 ± 0.023.
In test [1], `CCN(CC)CCNC(=O)c1cc(S(C)(=O)=O)ccc1OC` [Tiapride hydrochloride] yielded a glomerular separation of 1.1 ± 0.29. Further, in test [2], the glomerular width stood at 0.902 ± 0.073. In addition, the “fraction of imaged embryos annotated” value in test [3] was 0.909. Further, the “pronephric angle neck segment” value in test [4] was determined as 1.036 ± 0.0056.
For the molecule `C[C@H](O)C(=O)Nc1c(I)c(C(=O)NC(CO)CO)c(I)c(C(=O)NC(CO)CO)c1I` [Iopamidol], in test [1], the glomerular separation was 0.92 ± 0.3. Also, the glomerular width in test [2] was 0.9773 ± 0.007. Further, the “fraction of imaged embryos annotated” value in test [3] came to 0.833. Also, the “pronephric angle neck segment” value in test [4] came to 1.01 ± 0.038.
`COc1ccc(CC2c3cc(OC)c(OC)cc3CC[N+]2(C)CCC(=O)OCCCCCOC(=O)CC[N+]2(C)CCc3cc(OC)c(OC)cc3C2Cc2ccc(OC)c(OC)c2)cc1OC` (stereo unspecified) [Atracurium besylate] came in with a glomerular separation in test [1] of 1.2 ± 0.6. Moreover, the glomerular width in test [2] worked out at 0.944 ± 0.012. Also, in test [3], the “fraction of imaged embryos annotated” value came out at 0.917. For the same molecule, in test [4], the “pronephric angle neck segment” value turned out to be 0.954 ± 0.016.
`CCCCOC(=O)c1ccc(N)cc1` [Butamben] yielded a glomerular separation in test [1] of 1.07 ± 0.41. This molecule displayed a glomerular width in test [2] of 1.04 ± 0.12. In addition, in test [3], the “fraction of imaged embryos annotated” value came out at 0.917. In addition, in test [4], the “pronephric angle neck segment” value was determined as 0.9834 ± 0.0087.
